Inconclusive results are not listed. The source made the active and inactive calls. Unless noted, calls follow the shape of the full dose curve.
Legend:
[1] = Nuclear factor erythroid 2-related factor 2/antioxidant responsive element (Nrf2/ARE) small molecule agonists: qHTS cell viability counter screen in human keratinocytes (AID 1919968; active = well fitted curve in the direction sought with a large enough effect in the repeat runs; an effect the other way counts as inactive or inconclusive; also: nearly all actives have a fitted effect of over 55% in size; also: potency is read from the fitted curve at half-maximal effect)
Procedure, shortened: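 Viability counter-screen: KeratinoSens reporter cells, DMSO-delivered compounds, 23 h at 37 C, CellTiter-Fluor fluorescence.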

[2] = Nuclear factor erythroid 2-related factor 2/antioxidant responsive element (Nrf2/ARE) small molecule agonists: luciferase reporter gene qHTS assay in human keratinocytes (AID 1919969); also: nearly all actives have a fitted effect of over 35% in size
[3] = molecular target: Gonadotropin-releasing hormone receptor (Homo sapiens) (UniProt P30968); test: Human gonadotropin-releasing hormone receptor (GnRHR) small molecule agonists, calcium flux assay in GnRHR-HEK293 cells (AID 1920063); also: nearly all actives have a fitted effect of over 35% in size; also: potency is read from the fitted curve at half-maximal effect
Gonadotropin-releasing hormone receptor (Homo sapiens), sequence (P30968 whole entry, looked up): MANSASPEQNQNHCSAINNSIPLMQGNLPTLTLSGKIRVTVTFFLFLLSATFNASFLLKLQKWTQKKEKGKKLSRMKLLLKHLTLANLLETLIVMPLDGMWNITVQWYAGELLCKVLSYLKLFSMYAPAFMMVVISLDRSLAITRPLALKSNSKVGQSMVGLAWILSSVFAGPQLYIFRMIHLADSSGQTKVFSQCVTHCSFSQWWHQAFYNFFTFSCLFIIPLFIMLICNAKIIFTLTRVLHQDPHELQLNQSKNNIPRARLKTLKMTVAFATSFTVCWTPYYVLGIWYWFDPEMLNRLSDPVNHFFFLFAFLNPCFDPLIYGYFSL
Procedure, shortened: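 Tox21-format agonist screen using human GnRHR-expressing HEK293 cells and a fluorescent calcium dye; kinetic 3-min fluorescence reading after compound addition, 15-point concentration series run in triplicate.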

[4] = molecular target: KiSS-1 receptor (Homo sapiens) (UniProt Q969F8); test: Human kisspeptin (KISS1R) small molecule agonists, calcium flux assay in KISS1R-HEK293 cells (AID 1920064; active = well fitted curve in the direction sought with a large enough effect in the repeat runs; an effect the other way counts as inactive or inconclusive)
KiSS-1 receptor (Homo sapiens), sequence (Q969F8 whole entry, looked up): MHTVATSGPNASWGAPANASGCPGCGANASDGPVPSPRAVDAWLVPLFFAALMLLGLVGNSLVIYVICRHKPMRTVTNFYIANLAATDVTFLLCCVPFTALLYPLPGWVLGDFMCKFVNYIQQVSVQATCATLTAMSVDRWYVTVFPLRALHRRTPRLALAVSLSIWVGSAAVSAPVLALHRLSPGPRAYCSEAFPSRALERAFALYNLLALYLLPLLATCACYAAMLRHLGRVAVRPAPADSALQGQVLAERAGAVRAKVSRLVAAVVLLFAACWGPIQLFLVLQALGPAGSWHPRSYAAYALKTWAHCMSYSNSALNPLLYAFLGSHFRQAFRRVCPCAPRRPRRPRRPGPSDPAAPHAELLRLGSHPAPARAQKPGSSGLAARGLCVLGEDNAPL
Procedure, shortened: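 Intracellular calcium mobilization in KISS1R-HEK293 cells was recorded by fluorescence (Ex/Em 480/540) for 3 min following compound addition to cells pre-loaded 1 h with calcium dye.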

[5] = G protein-coupled receptor (GPCR) small molecule agonists, calcium flux assay: HEK293 wild type cell line counter screen (AID 1920065)
Procedure, shortened: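 In this agonist-mode screen, ATP is the positive control and DMSO the vehicle. Cells grow 18 h before a 1 h dye incubation at 37 C; signal is taken at Ex/Em 480/540 over 3 min.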

[6] = p53 small molecule agonists, cell-based qHTS assay with human liver microsomes (AID 1963577);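 also: p53 response element beta-lactamase reporter cells with liver microsomes plus NADPH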
Procedure, shortened: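 Reporter activation was measured by LiveBLAzer fluorescence intensity in p53RE-bla cells, which had been exposed to compounds for 16 h at 37 C alongside 0.5 mg/mL human liver microsomes and 0.5 mg/mL NADPH (final concentrations).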

[7] = p53 small molecule agonists, cell-based qHTS assay with rat liver microsomes (AID 1963578)
Procedure, shortened: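 Compound in DMSO added to p53RE-bla cells 5 h post-plating; rat microsomes/NADPH 0.5 mg/mL final; 16 h, 37 C; LiveBLAzer 2 h RT.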

[8] = p53 small molecule agonists, cell-based qHTS assay with human liver microsomes: qHTS cell viability counter screen (AID 1963579); also: nearly all actives have a fitted effect of over 45% in size; also: potency is read from the fitted curve at half-maximal effect
Procedure, shortened: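 HLM-supplemented (0.5 mg/mL final) and NADPH-supplemented (0.5 mg/mL final) p53RE-bla cultures, 4,000 cells per well, were dosed with compounds in DMSO for 16 h at 37 C; luminescent ATP detection (CellTiter-Glo, 30 min, room temperature) quantified surviving cells.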

[9] = p53 small molecule agonists, cell-based qHTS assay with rat liver microsomes: qHTS cell viability counter screen (AID 1963580); also: nearly all actives have a fitted effect of over 45% in size; also: potency is read from the fitted curve at half-maximal effect
Procedure, shortened: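 p53RE-bla HCT-116 cells were exposed 16 h at 37 C to compounds with rat liver microsomes (0.5 mg/mL) and NADPH (0.5 mg/mL). Viability was measured in the same wells as ATP content by CellTiter-Glo luminescence.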

[10] = p53 small molecule agonists, cell-based qHTS assay: qHTS cell viability counter screen (AID 1963581); also: nearly all actives have a fitted effect of over 45% in size; also: potency is read from the fitted curve at half-maximal effect
Procedure, shortened: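 Compounds are pinned onto HCT-116 p53RE-bla cells and left 16 h at 37 C. Following the reporter FRET read, ATP is quantified by CellTiter-Glo luminescence after 30 min at room temperature.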

[11] = molecular target: 5-hydroxytryptamine receptor 2A (Homo sapiens) (UniProt P28223); test: 5-hydroxytryptamine receptor 2A (HTR2A) small molecule agonists, cell-based qHTS assay (AID 1963587); also: nearly all actives have a fitted effect of over 30% in size
5-hydroxytryptamine receptor 2A (Homo sapiens), sequence (P28223 whole entry, looked up): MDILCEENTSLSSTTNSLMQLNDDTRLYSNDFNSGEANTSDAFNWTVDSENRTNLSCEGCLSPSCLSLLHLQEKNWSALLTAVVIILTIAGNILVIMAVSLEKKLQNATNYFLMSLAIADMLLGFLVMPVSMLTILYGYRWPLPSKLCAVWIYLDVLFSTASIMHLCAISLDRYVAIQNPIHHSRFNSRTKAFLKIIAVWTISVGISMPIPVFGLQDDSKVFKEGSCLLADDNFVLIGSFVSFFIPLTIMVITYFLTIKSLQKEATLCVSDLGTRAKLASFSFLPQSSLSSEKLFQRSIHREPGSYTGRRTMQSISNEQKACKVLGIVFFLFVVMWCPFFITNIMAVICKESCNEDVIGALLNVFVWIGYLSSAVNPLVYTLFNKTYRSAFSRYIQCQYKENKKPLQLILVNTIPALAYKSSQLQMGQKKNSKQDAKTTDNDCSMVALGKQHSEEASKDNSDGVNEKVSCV
Procedure, shortened: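 CHO cells stably expressing human HTR2A, plated 18 h, loaded with calcium dye 1 h at 37 C. Agonist mode: compounds added and intracellular calcium fluorescence recorded kinetically for 2 min at 1 sec intervals.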

[12] = molecular target: Muscarinic acetylcholine receptor M1 (Homo sapiens) (UniProt P11229); test: Cholinergic receptor muscarinic 1 (CHRM1) small molecule antagonists, cell-based qHTS assay (AID 1963588); also: nearly all actives have a fitted effect of over 40% in size
Muscarinic acetylcholine receptor M1 (Homo sapiens), sequence (P11229 whole entry, looked up): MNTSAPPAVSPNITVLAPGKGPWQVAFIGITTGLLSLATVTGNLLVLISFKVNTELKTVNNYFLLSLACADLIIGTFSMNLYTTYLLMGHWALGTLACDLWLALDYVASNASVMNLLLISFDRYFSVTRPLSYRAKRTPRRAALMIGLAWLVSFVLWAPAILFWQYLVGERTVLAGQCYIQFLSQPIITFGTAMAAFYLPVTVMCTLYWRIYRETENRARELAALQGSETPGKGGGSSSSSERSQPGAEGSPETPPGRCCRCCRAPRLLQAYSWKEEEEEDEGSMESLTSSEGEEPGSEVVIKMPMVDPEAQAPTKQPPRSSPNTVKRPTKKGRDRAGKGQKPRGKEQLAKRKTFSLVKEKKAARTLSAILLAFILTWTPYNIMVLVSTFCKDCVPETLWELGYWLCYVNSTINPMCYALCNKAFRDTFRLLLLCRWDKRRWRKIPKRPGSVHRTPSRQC
Procedure, shortened: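 CHRM1-CHO calcium-flux assay, antagonist mode. Cells were seeded 18 h, dye-loaded 1 h at 37 C and given compound for 5 min at RT, then acetylcholine was added at 50nM. FDSS fluorescence was read 3 min; 15 concentrations, three runs.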

[13] = molecular target: Muscarinic acetylcholine receptor M1 (Homo sapiens) (UniProt P11229); test: Cholinergic receptor muscarinic 1 (CHRM1) small molecule agonists, cell-based qHTS assay (AID 1963589); also: nearly all actives have a fitted effect of over 35% in size
Procedure, shortened: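 Stable CHRM1-CHO cells (human receptor) were incubated 18 h, dye-loaded for 1 h at 37 C and exposed to test compounds for agonist activity, with calcium-dependent fluorescence followed kinetically.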

[14] = molecular target: Beta-2 adrenergic receptor (Homo sapiens) (UniProt P07550); test: Adrenergic beta2 receptor (ADRB2) small molecule antagonists, cell-based qHTS assay (AID 1963592); also: series mostly up to about 92 µM; nearly all actives have a fitted effect of over 50% in size
Beta-2 adrenergic receptor (Homo sapiens), sequence (P07550 whole entry, looked up): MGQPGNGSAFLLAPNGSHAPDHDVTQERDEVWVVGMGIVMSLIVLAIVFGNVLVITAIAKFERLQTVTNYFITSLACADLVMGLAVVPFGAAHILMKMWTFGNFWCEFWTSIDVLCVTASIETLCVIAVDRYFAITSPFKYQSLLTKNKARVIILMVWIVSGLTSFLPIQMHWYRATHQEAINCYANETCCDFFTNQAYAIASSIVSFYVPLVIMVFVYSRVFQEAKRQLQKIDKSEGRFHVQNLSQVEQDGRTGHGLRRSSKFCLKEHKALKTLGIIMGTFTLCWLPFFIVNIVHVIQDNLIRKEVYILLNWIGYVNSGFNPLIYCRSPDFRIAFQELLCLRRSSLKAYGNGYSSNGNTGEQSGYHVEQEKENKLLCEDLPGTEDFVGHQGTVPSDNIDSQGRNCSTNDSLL
Procedure, shortened: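 Cells (CHO, stable ADRB2 overexpression) incubated 18-20hr at 37C; compounds added from DMSO; agonist mix (1nM isoproterenol, 100uM IBMX, 25uM Ro-20-1724) added; 0.5hr RT; d2-cAMP and anti-cAMP-cryptate added; 1hr RT; 665/615 nm read.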

[15] = molecular target: D(2) dopamine receptor (Homo sapiens) (UniProt P14416); test: Dopamine D2 receptor (DRD2) small molecule agonists, cell-based qHTS assay (AID 1963594); also: nearly all actives have a fitted effect of over 35% in size
D(2) dopamine receptor (Homo sapiens), sequence (P14416 whole entry, looked up): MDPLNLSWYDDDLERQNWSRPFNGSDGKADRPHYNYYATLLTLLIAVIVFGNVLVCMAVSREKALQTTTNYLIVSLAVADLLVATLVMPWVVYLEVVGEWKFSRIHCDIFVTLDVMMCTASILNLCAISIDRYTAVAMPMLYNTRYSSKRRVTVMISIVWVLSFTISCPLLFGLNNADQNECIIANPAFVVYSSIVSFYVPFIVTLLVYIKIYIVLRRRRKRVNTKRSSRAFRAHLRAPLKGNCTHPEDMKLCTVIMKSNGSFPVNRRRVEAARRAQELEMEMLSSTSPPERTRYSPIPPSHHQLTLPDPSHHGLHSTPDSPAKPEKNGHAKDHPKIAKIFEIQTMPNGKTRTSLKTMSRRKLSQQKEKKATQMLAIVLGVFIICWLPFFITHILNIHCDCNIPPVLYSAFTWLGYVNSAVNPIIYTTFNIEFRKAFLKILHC
Procedure, shortened: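 HEK293 cells stably expressing human DRD2, pre-treated with PDE inhibitor Ro20-1724 (0.1 mM final) and compound 10 min at room temperature, then stimulated with NKH477 (200nM […]) for 30 min. cAMP read by HTRF (665/620 nm).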

[16] = molecular target: D(2) dopamine receptor (Homo sapiens) (UniProt P14416); test: Dopamine D2 receptor (DRD2) small molecule antagonists, cell-based qHTS assay (AID 1963595; active = well fitted inhibition curve with a large enough effect in the signal ratio in the repeat runs, with a control signal flat; the % refers to the signal ratio)
Procedure, shortened: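 HTRF cAMP read-out at 665 and 620 nm emission (340 nm excitation). Antagonist mode: compounds were tested against 12 nM quinpirole in DRD2-HEK293 cells, with 200 nM NKH477 raising cAMP and 0.1 mM Ro20-1724 blocking its breakdown.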

[17] = cAMP Responsive Elements (CRE) small molecule agonists, cell-based qHTS assay (AID 1963590)
Procedure, shortened: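 FRET-based beta-lactamase readout (LiveBLAzer B/G, 2 h RT) quantified CRE activation in HEK 293T CRE-bla cells after 3 h treatment with DMSO-dissolved compounds.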

[18] = cAMP Responsive Elements (CRE) small molecule antagonists, cell-based qHTS assay (AID 1963591; active = well fitted inhibition curve with a large enough effect in the signal ratio in the repeat runs, not every such curve was filed as active; the % refers to the signal ratio)
Procedure, shortened: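 qHTS in CRE-bla HEK 293T cells: compound in DMSO, then 0.25 uM NKH477 (final), 3 h at 37 °C/5% CO2; beta-lactamase FRET read-out after 2 h substrate incubation.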

[19] = molecular target: Beta-2 adrenergic receptor (Homo sapiens) (UniProt P07550); test: Adrenergic beta2 receptor (ADRB2) small molecule agonists, cell-based qHTS assay (AID 1963593);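 also: CHO cells stably overexpressing human ADRB2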
Procedure, shortened: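 CHO cells stably over-expressing ADRB2 were plated overnight at 37C, then dosed with compounds plus a stimulation mix containing 100uM IBMX and 25uM Ro-20-1724 for 0.5hr at room temperature. cAMP was measured by HTRF competition, 1hr.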

[20] = molecular target: 5-hydroxytryptamine receptor 2A (Homo sapiens) (UniProt P28223); test: 5-hydroxytryptamine receptor 2A (HTR2A) small molecule antagonists, cell-based qHTS assay (AID 1963586); also: potency is read from the fitted curve at half-maximal effect; nearly all actives have a fitted effect of over 45% in size
Procedure, shortened: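 Antagonist-mode intracellular calcium assay: DOI (4 nM) added after 5 min compound pre-incubation at room temperature to dye-loaded HTR2A-CHO cells. Fluorescence followed for 3 min, sampled every second.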

Measured: Potency

CCCCCCC1CCCC(=O)O1 (stereo not drawn)
inactive: [1] | [2] | [3] | [4] | [5] | [6] | [7] | [8] | [9] | [10] | [11] | [12] | [13] | [14] | [15] | [16]

O=NN(CCCl)C(=O)NCCCl
inactive: [1] | [2] | [3] | [4] | [5] | [6] | [7] | [8] | [9] | [10] | [17] | [18] | [14] | [19] | [15] | [16]

CCCCCOc1ccc(C2SC(=O)NC2=O)cc1OCC (stereo not drawn)
inactive: [1] | [2] | [3] | [4] | [5] | [6] | [7] | [8] | [9] | [10] | [11] | [13] | [14] | [19] | [15] | [16]

C/C=C/C(=O)Oc1c(CCCCCC(C)C)cc([N+](=O)[O-])cc1[N+](=O)[O-]
inactive: [2] | [4] | [5] | [6] | [7] | [13] | [14] | [15] | [16]
active: [1] 17.2 µM | [3] 38.9 µM | [8] 14.5 µM | [9] 40.8 µM | [10] 11.5 µM | [20] 21.1 µM

CCCc1nc2c(C)cc(-c3nc4ccccc4n3C)cc2n1Cc1ccc(-c2ccccc2C(=O)O)cc1
inactive: [1] | [2] | [3] | [4] | [5] | [6] | [7] | [8] | [9] | [10] | [11] | [12] | [13] | [14] | [15] | [16]

CCCCCCCCCOC(=O)c1ccccc1C(=O)OCCCCCCCCC
inactive: [1] | [2] | [3] | [4] | [5] | [6] | [7] | [8] | [9] | [10] | [11] | [12] | [13] | [17] | [18] | [14] | [15] | [16]

CCCCCCCCCCCl
inactive: [1] | [2] | [3] | [4] | [5] | [6] | [7] | [8] | [9] | [10] | [11] | [12] | [13] | [14] | [15] | [16]

— PubChem BioAssay (Tox21)
